The campaign covered roughly 5,500 compounds. About 2,000 (36%) were called active. Inconclusive results (about 18%) are left out. No stated cut-off is given here; in the data, active means normalized growth mostly below about 0.91 (no sharp cut-off); inconclusive means no clear call, values can overlap the other calls; inactive means mostly above about 0.92. The list shows a part of the results.
Test: chemical genetic growth profiling, strain panel (AID 1159580);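 further: tested at 20 µM; growth read once vehicle control cultures reached saturation at 30 °C; 1 = growth at the plate median or of vehicle wells; lower values mean less growth of the strain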
Conditions: growth OD
[1] = S. cerevisiae deletion strains, locus YBR021W, strain FUR4, active compounds read low
[2] = S. cerevisiae deletion strains, locus YBR229C, strain ROT2, active compounds read low
[3] = S. cerevisiae deletion strains, locus YCL029C, strain bik1, active compounds read low
[4] = S. cerevisiae deletion strains, locus YDL035C, strain GPR1, active compounds read low
[5] = S. cerevisiae deletion strains, locus YDL074C, strain BRE1, active compounds read low
[6] = S. cerevisiae deletion strains, locus YDL101C, strain DUN1, active compounds read low
[7] = S. cerevisiae deletion strains, locus YDL185W, strain tfp1, active compounds read low
[8] = S. cerevisiae deletion strains, locus YDL192W, strain arf1, active compounds read low
[9] = S. cerevisiae deletion strains, locus YDR101C, strain arx1, active compounds read low
[10] = S. cerevisiae deletion strains, locus YDR162C, strain NBP2, active compounds read low
[11] = S. cerevisiae deletion strains, locus YDR318W, strain mcm21, active compounds read low
[12] = S. cerevisiae deletion strains, locus YDR388W, active compounds read low
[13] = S. cerevisiae deletion strains, locus YDR502C, strain sam2, active compounds read low
[14] = S. cerevisiae deletion strains, locus YEL061C, strain CIN8, active compounds read low
[15] = S. cerevisiae deletion strains, locus YER110C, active compounds read low
[16] = S. cerevisiae deletion strains, locus YER155C, strain BEM2, active compounds read low
[17] = S. cerevisiae deletion strains, locus YER167W, strain BCK2, active compounds read low
[18] = S. cerevisiae deletion strains, locus YGL078C, strain dbp3, active compounds read low
[19] = S. cerevisiae deletion strains, locus YGL086W, strain mad1, active compounds read low
[20] = S. cerevisiae deletion strains, locus YGL248W, strain PDE1, active compounds read low
[21] = S. cerevisiae deletion strains, locus YGR135W, strain pre9, active compounds read low
[22] = S. cerevisiae deletion strains, locus YGR252W, strain gcn5, active compounds read low
[23] = S. cerevisiae deletion strains, locus YHR030C, strain SLT2, active compounds read low
[24] = S. cerevisiae deletion strains, locus YHR079C, strain IRE1 (second series), active compounds read low
[25] = S. cerevisiae deletion strains, locus YHR094C, strain hxt1, active compounds read low
[26] = S. cerevisiae deletion strains, locus YHR129C, strain ARP1, active compounds read low
[27] = S. cerevisiae deletion strains, locus YHR200W, strain rpn10, active compounds read low
[28] = S. cerevisiae deletion strains, locus YIL066C, strain RNR3, active compounds read low
[29] = S. cerevisiae deletion strains, locus YIL073C, strain SPO22, active compounds read low
[30] = S. cerevisiae deletion strains, locus YIL125W, strain kgd1, active compounds read low
[31] = S. cerevisiae deletion strains, locus YIR030C, strain dcg1, active compounds read low
[32] = S. cerevisiae deletion strains, locus YJL095W, strain BCK1, active compounds read low
[33] = S. cerevisiae deletion strains, locus YJL134W, strain LCB3, active compounds read low
[34] = S. cerevisiae deletion strains, locus YJL168C, strain set2, active compounds read low
[35] = S. cerevisiae deletion strains, locus YJL187C, strain SWE1 (second series), active compounds read low
[36] = S. cerevisiae deletion strains, locus YJR043C, strain POL32, active compounds read low
[37] = S. cerevisiae deletion strains, locus YKL009W, strain mrt4, active compounds read low
[38] = S. cerevisiae deletion strains, locus YKL068W, active compounds read low
[39] = S. cerevisiae deletion strains, locus YKL085W, strain MDH1 (second series), active compounds read low
[40] = S. cerevisiae deletion strains, locus YKL085W, strain MDH1, active compounds read low
[41] = S. cerevisiae deletion strains, locus YKL190W, strain CNB1, active compounds read low
[42] = S. cerevisiae deletion strains, locus YKR001C, strain vps1, active compounds read low
[43] = S. cerevisiae deletion strains, locus YLR039C, strain RIC1, active compounds read low
[44] = S. cerevisiae deletion strains, locus YLR058C, strain SHM2, active compounds read low
[45] = S. cerevisiae deletion strains, locus YLR102C, strain apc9, active compounds read low
[46] = S. cerevisiae deletion strains, locus YLR262C, strain YPT6, active compounds read low
[47] = S. cerevisiae deletion strains, locus YLR268W, strain sec22, active compounds read low
[48] = S. cerevisiae deletion strains, locus YLR330W, strain CHS5, active compounds read low
[49] = S. cerevisiae deletion strains, locus YLR342W, strain FKS1 (second series), active compounds read low
[50] = S. cerevisiae deletion strains, locus YLR371W, strain rom2, active compounds read low
[51] = S. cerevisiae deletion strains, locus YLR418C, strain cdc73, active compounds read low
[52] = S. cerevisiae deletion strains, locus YML016C, strain PPZ1, active compounds read low
[53] = S. cerevisiae deletion strains, locus YML032C, strain rad52, active compounds read low
[54] = S. cerevisiae deletion strains, locus YML124C, strain tub3, active compounds read low
[55] = S. cerevisiae deletion strains, locus YMR078C, strain ctf18, active compounds read low
[56] = S. cerevisiae deletion strains, locus YMR223W, strain ubp8, active compounds read low
[57] = S. cerevisiae deletion strains, locus YMR263W, strain SAP30, active compounds read low
[58] = S. cerevisiae deletion strains, locus YMR307W, strain GAS1, active compounds read low
[59] = S. cerevisiae deletion strains, locus YNL067W, strain RPL9B, active compounds read low
[60] = S. cerevisiae deletion strains, locus YNL153C, strain GIM3, active compounds read low
[61] = S. cerevisiae deletion strains, locus YNL233W, strain BNI4, active compounds read low
[62] = S. cerevisiae deletion strains, locus YNL250W, strain rad50, active compounds read low
[63] = S. cerevisiae deletion strains, locus YNL271C, strain bni1, active compounds read low
[64] = S. cerevisiae deletion strains, locus YNL298W, strain CLA4, active compounds read low
[65] = S. cerevisiae deletion strains, locus YNL307C, strain MCK1, active compounds read low
[66] = S. cerevisiae deletion strains, locus YNL322C, strain KRE1, active compounds read low
[67] = S. cerevisiae deletion strains, locus YNR052C, strain pop2, active compounds read low
[68] = S. cerevisiae deletion strains, locus YOL012C, strain htz1
[69] = S. cerevisiae deletion strains, locus YOL147C, strain pex11, active compounds read low
[70] = S. cerevisiae deletion strains, locus YOR061W, strain CKA2, active compounds read low
[71] = S. cerevisiae deletion strains, locus YOR069W, strain VPS5, active compounds read low
[72] = S. cerevisiae deletion strains, locus YOR136W, strain idh2, active compounds read low
[73] = S. cerevisiae deletion strains, locus YOR144C, strain elg1, active compounds read low
[74] = S. cerevisiae deletion strains, locus YOR184W, strain ser1, active compounds read low
[75] = S. cerevisiae deletion strains, locus YOR316C, strain cot1, active compounds read low
[76] = S. cerevisiae deletion strains, locus YPL241C, strain CIN2, active compounds read low
[77] = S. cerevisiae deletion strains, locus YPR119W, strain clb2, active compounds read low
[78] = S. cerevisiae deletion strains, locus YPR141C, strain kar3, active compounds read low
[79] = S. cerevisiae deletion strains, locus YPR163C, strain tif3, active compounds read low
[80] = S. cerevisiae deletion strains, locus YPR167C, strain met16, active compounds read low
[81] = S. cerevisiae deletion strains, strain wtn01, active compounds read low

Measured: normalized growth

COc1ccccc1-c1cc(=O)c2c(OC)cccc2o1
inactive: [1] 0.99 | [2] 0.973 | [3] 1 | [4] 0.953 | [5] 0.923 | [6] 0.966 | [7] 0.987 | [9] 0.987 | [10] 0.95 | [11] 0.935 | [12] 0.985 | [13] 0.944 | [14] 0.977 | [15] 0.977 | [16] 1.01 | [17] 0.996 | [18] 0.983 | [19] 0.99 | [20] 0.942 | S. cerevisiae deletion strains, locus YGR078C, strain PAC10, active compounds read low 0.938 | [21] 0.915 | [22] 0.776 | [23] 0.991 | [24] 0.979 | [25] 0.996 | [26] 0.967 | [27] 0.98 | [28] 0.961 | [29] 0.931 | [30] 1.01 | [31] 0.969 | [33] 0.988 | [34] 0.971 | [35] 0.954 | [36] 0.999 | S. cerevisiae deletion strains, locus YJR075W, strain HOC1, active compounds read low 0.987 | [37] 0.968 | [38] 0.993 | [39] 0.982 | [40] 0.982 | [41] 0.972 | [42] 0.916 | [43] 0.872 | [44] 0.96 | [45] 0.988 | [46] 0.815 | [47] 0.98 | [48] 0.976 | [49] 0.894 | [50] 0.979 | [52] 0.983 | [53] 0.951 | [54] 0.983 | [55] 0.969 | [56] 0.916 | [57] 0.958 | [58] 0.72 | [59] 0.982 | [60] 0.974 | [61] 0.922 | [62] 0.999 | [63] 0.969 | [64] 0.965 | [66] 0.978 | [67] 0.958 | S. cerevisiae deletion strains, locus YOL006C, strain TOP1, active compounds read low 0.762 | [68] 1.44 | [69] 0.975 | [70] 0.972 | [71] 0.982 | [72] 1 | [73] 0.996 | [75] 0.992 | [76] 0.974 | [77] 0.982 | [78] 0.987 | [79] 0.964 | [80] 0.969 | [81] 1 | S. cerevisiae strains, strain wild type, active compounds read low 0.975
active: [8] 0.892 | [32] 0.773 | [51] 0.77 | [65] 0.88 | [74] 0.837

COc1ccccc1-c1cc(=O)c2cccc(OC)c2o1
inactive: [2] 0.972 | [3] 0.987 | [4] 0.894 | [5] 0.824 | [6] 0.909 | [7] 0.986 | [9] 0.928 | [10] 0.857 | [12] 0.97 | [15] 1.01 | [16] 0.93 | [18] 0.991 | [24] 0.993 | [25] 1 | [27] 0.939 | [29] 0.875 | [30] 0.989 | [31] 0.977 | [33] 0.974 | [34] 0.977 | [35] 0.885 | [36] 0.864 | [37] 0.978 | [38] 0.998 | [39] 0.977 | [40] 0.977 | [41] 0.938 | [43] 0.84 | [44] 0.911 | [45] 1.01 | [46] 0.855 | [47] 0.924 | [52] 0.956 | [53] 0.92 | [54] 0.972 | [55] 0.986 | [58] 0.843 | [59] 0.896 | [60] 0.903 | [62] 0.997 | [63] 0.983 | [64] 0.963 | [67] 0.964 | [68] 1.7 | [70] 0.976 | [71] 0.951 | [72] 0.992 | [73] 0.967 | [75] 0.991 | S. cerevisiae deletion strains, locus YPL055C, strain LGE1, active compounds read low 0.826 | [77] 1 | [78] 1 | [79] 0.924 | [80] 0.964 | [81] 0.918
active: [1] 0.795 | S. cerevisiae deletion strains, locus YDL134C, strain PPH21, active compounds read low 0.865 | [8] 0.867 | [11] 0.915 | [13] 0.906 | [14] 0.902 | [17] 0.899 | [19] 0.908 | [20] 0.865 | [21] 0.869 | S. cerevisiae deletion strains, locus YGR229C, strain SMI1, active compounds read low 0.617 | [22] 0.714 | [23] 0.753 | [26] 0.882 | [28] 0.814 | [32] 0.562 | [42] 0.855 | [48] 0.798 | [49] 0.732 | [50] 0.839 | [51] 0.642 | [56] 0.886 | [61] 0.795 | [65] 0.758 | [69] 0.924 | [74] 0.758

O=c1cc(N2CCOCC2)oc2c(-c3ccccc3)cccc12
inactive: S. cerevisiae deletion strains, locus YAL013W, strain DEP1, active compounds read low 1.03 | S. cerevisiae deletion strains, locus YAL040C, strain CLN3, active compounds read low 0.996 | S. cerevisiae deletion strains, locus YCL061C, strain MRC1 (second series), active compounds read low 1.01 | S. cerevisiae deletion strains, locus YDR150W, strain NUM1, active compounds read low 0.992 | S. cerevisiae deletion strains, locus YDR363W, strain ESC2, active compounds read low 0.995 | S. cerevisiae deletion strains, locus YER002W, strain NOP16, active compounds read low 1 | [57] 0.992 | S. cerevisiae deletion strains, locus YNL175C, strain NOP13, active compounds read low 0.996 | S. cerevisiae deletion strains, locus YNL197C, strain WHI3, active compounds read low 0.991 | S. cerevisiae deletion strains, locus YNL224C, strain SQS1, active compounds read low 0.999 | [66] 1.01 | S. cerevisiae deletion strains, locus YOR083W, strain WHI5 (second series), active compounds read low 0.986 | [76] 0.998

— PubChem BioAssay AID1159580 (chemical genetic matrix, 2015)
